From PubChem BioAssay (NCI) come the findings set out here.

Each structure is given as a SMILES string. “And” between values parts separate entries of the source, which are not always exact repeats. Equal entries are not always repeated. The panel holds about 83,000 compounds, 20% with a hit somewhere; the sample as a whole holds those more often.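 Testing used 96-well plates and a 48-hour single-concentration exposure. Example: -40 means 40% of the starting cells died.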 The source made the active and inactive calls. How the source made its calls: active means growth percent below 10; inactive means the rest.

Some test systems named below: SR leukemia; RPMI-8226 leukemia; OVCAR-8 ovarian; OVCAR-4 ovarian; SK-OV-3 ovarian; IGROV1 ovarian; OVCAR-3 ovarian; HS 578T breast; NCI/ADR-RES ovarian; OVCAR-5 ovarian.
What all share (assay): NCI-60 one-dose screen, 48 h (100 = growth as untreated, 0 = no growth, -100 = all killed)
Conditions in all cases: 10 µM unless noted

For the compound `Cc1nc2cccc(NCCCCC(=O)NO)c2c(=O)n1-c1ccccc1`, the growth in the assay with SR leukemia was 29.4% (inactive); in the assay with RPMI-8226 leukemia, 36.1% (inactive); in the assay on OVCAR-8 ovarian it was 39.5% (inactive); in the assay with OVCAR-4 ovarian, 68.7% (inactive); in the assay with SK-OV-3 ovarian it was 50.8% (inactive); in the assay on IGROV1 ovarian, 58.2% (inactive). Besides, the figures for the growth with OVCAR-3 ovarian, with HS 578T breast and in the assay on NCI/ADR-RES ovarian were 68.1% (inactive), 55.2% (inactive) and 75.3% (inactive), respectively.
In the case of `C=C(CNCCO)[C@@H]1CC[C@]2(CO)CC[C@]3(C)[C@H](CC[C@@H]4[C@@]5(C)CCC(NCCc6ccc(O)cc6)C(C)(C)[C@@H]5CC[C@]43C)[C@@H]12` (some centres undefined), the growth in the assay on SR leukemia is -50.6% (active); with RPMI-8226 leukemia it was -51.3% (active); in the assay with OVCAR-8 ovarian it was -76.8% (active); in the assay on OVCAR-4 ovarian it was -27.1% (active); in the assay with SK-OV-3 ovarian, -73.2% (active); in the assay with IGROV1 ovarian it was -61.5% (active). The growth was -64.3% (active) in the assay with OVCAR-3 ovarian, -55.9% (active) with HS 578T breast and 33.4% (inactive) with NCI/ADR-RES ovarian.
Turning to `Clc1cccc(Nc2ncnc3ccc(-c4cncc(-n5cnnn5)c4)cc23)c1`, the growth with SR leukemia is 71.2% (inactive); in the assay with RPMI-8226 leukemia, 35.5% (inactive); in the assay on OVCAR-8 ovarian it was 75.1% (inactive); in the assay with OVCAR-5 ovarian, 65.2% (inactive); in the assay with OVCAR-4 ovarian, 90.2% (inactive); in the assay with SK-OV-3 ovarian, -4.88% (active). Also, the values for the growth in the assay on IGROV1 ovarian, in the assay with HS 578T breast and in the assay on NCI/ADR-RES ovarian were 26.1% (inactive), 67.2% (inactive) and 76.4% (inactive), respectively.
Take `Cc1ccc(NC(=O)c2ccc(CN3CCN(C)CC3)cc2)cc1Nc1nccc(-c2cccnc2)n1`: the growth is 85.4% (inactive) and -22.5% (active) with SR leukemia; 87.4% (inactive) and 38.3% (inactive) with RPMI-8226 leukemia; 91.6% (inactive) and 67.7% (inactive) in the assay on OVCAR-8 ovarian; 100% (inactive) and 93.1% (inactive) in the assay on OVCAR-4 ovarian; 106% (inactive) and 107% (inactive) in the assay with SK-OV-3 ovarian; 119% (inactive) and 98.3% (inactive) in the assay with IGROV1 ovarian. Further, the growth in the assay on OVCAR-3 ovarian was 110% (inactive) and 84% (inactive); with HS 578T breast it was 90.1% (inactive); in the assay on NCI/ADR-RES ovarian, 101% (inactive) and 91.4% (inactive).
For the compound `CC(=O)N1N=C(c2ccc(Nc3nc(Nc4ccc(F)cc4)nc(Nc4ccc(F)cc4)n3)cc2)CC1c1ccccc1` (centres undefined), the growth is 23.3% (inactive) in the assay with SR leukemia; 33.9% (inactive) in the assay with RPMI-8226 leukemia; 83% (inactive) with OVCAR-8 ovarian; 95.3% (inactive) with OVCAR-4 ovarian; 89.2% (inactive) in the assay with SK-OV-3 ovarian; 117% (inactive) in the assay on IGROV1 ovarian. Also, the values for the growth in the assay with OVCAR-3 ovarian, with HS 578T breast and in the assay with NCI/ADR-RES ovarian were 141% (inactive), 94.8% (inactive) and 72.8% (inactive), respectively.
For the compound `Cc1ccc(S(=O)(=O)Nc2cc(Sc3ccccc3)c(O)c3ccccc23)cc1`, the growth was 20.8% (inactive) in the assay on SR leukemia; 28.8% (inactive) in the assay on RPMI-8226 leukemia; -0.704% (active) in the assay on OVCAR-8 ovarian; -99.7% (active) with OVCAR-4 ovarian; 115% (inactive) in the assay on SK-OV-3 ovarian; 85% (inactive) with IGROV1 ovarian. Moreover, the growth in the assay on HS 578T breast was 98.7% (inactive).
With `COc1ccc(Cn2cc(C(=O)Nc3cccnc3Nc3ccccc3)nn2)cc1`, the growth in the assay with SR leukemia is 94.9% (inactive); with RPMI-8226 leukemia it was 96.3% (inactive); in the assay with OVCAR-8 ovarian, 101% (inactive); with OVCAR-4 ovarian, 95% (inactive); with SK-OV-3 ovarian, 112% (inactive); in the assay on IGROV1 ovarian, 102% (inactive). The values for the growth in the assay on OVCAR-3 ovarian, in the assay on HS 578T breast and with NCI/ADR-RES ovarian were 118% (inactive), 94.1% (inactive) and 89.8% (inactive), respectively.
Consider `Cc1ccc(/C=C2\COc3ccc(O)c(O)c3C2=O)cc1`, for which the growth was 18% (inactive) in the assay on SR leukemia; -12.6% (active) in the assay with RPMI-8226 leukemia; 4.95% (active) in the assay with OVCAR-8 ovarian; 15.7% (inactive) in the assay on OVCAR-4 ovarian; 50% (inactive) with SK-OV-3 ovarian; -37.4% (active) in the assay with IGROV1 ovarian. The growth in the assay with OVCAR-3 ovarian is -21.3% (active); with HS 578T breast it was 20.5% (inactive).
For the compound `O=C(NNc1ccccc1)c1ccccc1`, the growth in the assay with SR leukemia was 104% (inactive); with RPMI-8226 leukemia, 82.2% (inactive) and 76.6% (inactive); in the assay on OVCAR-8 ovarian, 106% (inactive) and 73.5% (inactive); with OVCAR-5 ovarian, 77.2% (inactive) and 68.7% (inactive); in the assay with OVCAR-4 ovarian, 94.5% (inactive) and 64.6% (inactive); in the assay with SK-OV-3 ovarian, 95.5% (inactive) and 103% (inactive). In addition, the growth in the assay on OVCAR-3 ovarian was 81.4% (inactive) and 101% (inactive); in the assay on HS 578T breast it was 90.8% (inactive) and 99.1% (inactive); in the assay with NCI/ADR-RES ovarian, 64.3% (inactive) and 57.6% (inactive).
Turning to `CC(C)(C)c1cc(NC(=O)Nc2ccc(-c3cn4c(n3)sc3cc(OCCN5CCOCC5)ccc34)cc2)no1`, the growth was 9.24% (active) and 1.25% (active) with SR leukemia; -11% (active) and 22.8% (inactive) in the assay on RPMI-8226 leukemia; 13.2% (inactive) and -9.65% (active) in the assay on OVCAR-8 ovarian; 59.3% (inactive) and 3.54% (active) in the assay with OVCAR-4 ovarian; 45.4% (inactive) and 27.9% (inactive) in the assay on SK-OV-3 ovarian; 48.3% (inactive) and 37.5% (inactive) with IGROV1 ovarian. For the same compound, the growth in the assay with OVCAR-3 ovarian is -43.2% (active) and 38.5% (inactive); in the assay on HS 578T breast it was -2.54% (active); in the assay on NCI/ADR-RES ovarian it was 51.5% (inactive) and 23.2% (inactive).
Consider `O=C(/C=C\c1ccc(Cl)c(Cl)c1)c1ccccc1`, for which the growth in the assay with SR leukemia was 13.1% (inactive) and 106% (inactive); with RPMI-8226 leukemia, -27.3% (active) and 89.4% (inactive); in the assay with OVCAR-8 ovarian, 79.2% (inactive) and 98.9% (inactive); with OVCAR-5 ovarian it was 93.7% (inactive) and 106% (inactive); in the assay on OVCAR-4 ovarian, 88.3% (inactive); in the assay with SK-OV-3 ovarian, 101% (inactive) and 96.4% (inactive). Also, the growth was 92.7% (inactive) and 82.4% (inactive) with IGROV1 ovarian; 111% (inactive) with HS 578T breast; 99.1% (inactive) and 105% (inactive) in the assay on NCI/ADR-RES ovarian.
In the case of `O=C(Nc1ccc2ncsc2c1)c1csc(Nc2ccc3[nH]ncc3c2)n1`, the growth is 29.1% (inactive) with SR leukemia; 13.6% (inactive) in the assay with RPMI-8226 leukemia; 45.7% (inactive) in the assay on OVCAR-8 ovarian; 74.8% (inactive) in the assay on OVCAR-4 ovarian; 52.9% (inactive) with SK-OV-3 ovarian; 59.1% (inactive) with IGROV1 ovarian. Further, the values for the growth in the assay with OVCAR-3 ovarian, with HS 578T breast and in the assay on NCI/ADR-RES ovarian were 8.38% (active), 37.7% (inactive) and 56.9% (inactive), respectively.
Regarding `[2H]C([2H])([2H])Oc1cc(F)ccc1/C=C/C(=O)/C=C(/C=C/c1ccc(F)cc1OC([2H])([2H])[2H])OB(F)F`, the growth in the assay with SR leukemia was 41.7% (inactive); with RPMI-8226 leukemia, 3.53% (active); in the assay on OVCAR-8 ovarian it was 4.99% (active); in the assay with OVCAR-4 ovarian it was 17.5% (inactive); with SK-OV-3 ovarian, 101% (inactive); with IGROV1 ovarian it was 12% (inactive). For the same compound, the values for the growth in the assay on OVCAR-3 ovarian, in the assay with HS 578T breast and in the assay with NCI/ADR-RES ovarian were 10.5% (inactive), 46.3% (inactive) and 1.89% (active), respectively.
